Test [1] can be described thus: qHTS for Inhibitors of the Aldehyde Dehydrogenase Family (ALDH1A2, ALDH1A3, ALDH2, ALDH3A1) (AID 2061307). Further: nearly all actives have a fitted effect of over 50% in size. On Potency: test system not described further here; potency means the concentration at half of the fitted maximal effect. On activity change, negative = inhibition: on the % scale 0 is the no-effect control and ±100 the full control effect. The note with it: ALDH inhibition qHTS; series mostly up to 50.3 µM. A general note: In qHTS, concentration-response curves come from the screen itself.
Test [2] addresses Aldehyde dehydrogenase, mitochondrial (Homo sapiens) (UniProt P05091). Description: qHTS for Inhibitors of the Aldehyde Dehydrogenase Family (ALDH2) Primary screen (AID 2061308). Further: nearly all actives have a fitted effect of over 55% in size. Further: potency means the concentration at half of the fitted maximal effect.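 On activity change, negative = inhibition: plate controls were vehicle for no effect and reference inhibitor for full effect.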 The note with it: ALDH2 enzyme inhibition qHTS, 1536-well; series mostly up to 56 µM.
Test [3] has as its target Retinaldehyde dehydrogenase 3 (Homo sapiens) (UniProt P47895). The test can be described thus: qHTS for Inhibitors of the Aldehyde Dehydrogenase Family (ALDH1A3) Confirmatory screens (AID 2061311). Further: nearly all actives have a fitted effect of over 60% in size. Further: potency means the concentration at half of the fitted maximal effect. On activity change, negative = inhibition: on the % scale 0 is the no-effect control and ±100 the full control effect. To be noted: ALDH inhibition qHTS; series mostly up to 46 µM.
Test [4] concerns the target Aldehyde dehydrogenase 1A1 (Homo sapiens) (UniProt P00352). Description: qHTS for Inhibitors of the Aldehyde Dehydrogenase Family (ALDH1A1) Confirmatory screens (AID 2061316). Further: nearly all actives have a fitted effect of over 65% in size. Further: potency means the concentration at half of the fitted maximal effect. On activity change, negative = inhibition: on the % scale 0 is the no-effect control and ±100 the full control effect. To be noted: ALDH inhibition qHTS; series mostly up to 47.3 µM.
Test [5] concerns the target Retinal dehydrogenase 2 (Homo sapiens) (UniProt O94788). The test can be described thus: qHTS for Inhibitors of the Aldehyde Dehydrogenase Family (ALDH1A2) Confirmation screens (AID 2061314). Further: potency means the concentration at half of the fitted maximal effect; nearly all actives have a fitted effect of over 65% in size. To be noted: ALDH1A2 enzyme inhibition qHTS confirmation; series mostly up to 45.9 µM.
In test [6] the target is Retinaldehyde dehydrogenase 3 (Homo sapiens) (UniProt P47895). Description: qHTS for Inhibitors of the Aldehyde Dehydrogenase Family (ALDH1A3) Primary screen (AID 2061315).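 Further: plate controls were DMSO vehicle for no effect and reference inhibitor for full effect.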 The note with it: ALDH inhibition qHTS; series mostly up to 56 µM.

The structures appear in SMILES notation. Records with an inconclusive call do not appear. Values without a mark were called inactive. Activity calls are given as the source filed them. The call rests on the fitted dose curve; in most records, active means well fitted curve in the direction sought with a large enough effect; inconclusive means small, poorly fitted or top-dose-only effect, or another doubt; inactive means no such curve, though single readings can be large; an effect the other way counts as inactive or inconclusive.

Turning to `Cc1cc(-c2nnc3n2CCCCC3)c(C)n1-c1cccc2ccccc12`, the Potency result in test [1] and in test [2] was “inactive” each time. Moreover, in test [3], the activity change, negative = inhibition is -18.8% [at 0.022 µM]. Further, the Potency in test [4] was 12.7 µM (active).

With `Cc1ccc(CN(C)c2ccc(N3CCN(C)CC3)cc2)cc1`, in test [1], the Potency result was “inactive”. Also, the Potency in test [2] was 10 µM (active); in test [3], 20.1 µM (active); in test [4], 2.01 µM (active).

Consider `COc1ccc(C2Nc3ccccc3C(=O)N2Cc2ccc(CNC(=O)CO)cc2)cc1COc1ccc(NC(C)=O)cc1` (stereo not given), for which the Potency in test [1] is 4.49 µM (active); in test [5], 12.7 µM (active). Further, the Potency result in test [2] and in test [6] was “inactive” throughout.

Regarding `c1nc(NCC2CC2)c2cc(-c3ccc4c(c3)OCO4)ccc2n1`, the Potency entry in test [1], in test [2], in test [3] and in test [6] was “inactive” in each case.

`NC(=O)C1CCN(c2nccc(-c3ccc4c(c3)OCCCO4)n2)CC1`: the Potency result in test [1], in test [2] and in test [6] was “inactive” in each case. Also, the Potency in test [3] was 12.7 µM (active); in test [4] it was 11.3 µM (active).

As for `CNC(=O)C1CCN(c2nc(-c3ccc(Br)cc3)cs2)CC1`, the Potency in test [1] is 12.6 µM (active). Also, the Potency result in test [2], in test [3] and in test [6] was “inactive” throughout.

Turning to `COc1ccc(C2Nc3ccccc3C(=O)N2Cc2ccc(-c3ccccc3)cc2)cc1COc1ccc(NC(C)=O)cc1` (stereo not given), the Potency was 1.79 µM (active) in test [1] and 11.2 µM (active) in test [3]. For the same compound, the Potency entry in test [2] and in test [6] was “inactive” in each case.

On to `O=C1Nc2ccccc2/C1=C/c1cccc(C(=O)O)c1`, for which the values for the Potency in test [1] and in test [3] were 2.24 µM (active) and 4 µM (active), respectively. In addition, the Potency result in test [2] and in test [4] was “inactive” in each case.

Consider `Nc1ccc(Nc2cc(O)c3ncccc3c2)cc1`, for which the Potency entry in test [1] and in test [2] was “inactive” in each case. The Potency in test [3] was 0.712 µM (active); in test [4] it was 14.2 µM (active).

Turning to `CN1C(=O)Cc2cc([S+](=O)([O-])N3CCN([S+](=O)([O-])c4c(F)cccc4F)CC3)ccc21`, the Potency entry in test [1], in test [2], in test [3] and in test [6] was “inactive” throughout.

For the compound `Cc1ccc(N[S+](=O)([O-])c2cc3c(cc2Cl)NC(=O)CO3)cc1Br`, the values for the Potency in test [1] and in test [5] were 10.1 µM (active) and 14.2 µM (active), respectively. Moreover, the Potency result in test [2] and in test [6] was “inactive” in each case.

For `Cc1ccc(CN(C)c2ncnc3ccc(-c4ccc(C#N)n4C)cc23)o1`, the Potency in test [1] is 3.16 µM (active); in test [3], 22.4 µM (active); in test [4] it was 12.7 µM (active). Also, the Potency result in test [2] and in test [6] was “inactive” each time.

The record behind these values is PubChem BioAssay (NCATS).
